Data from PubChem BioAssay (NCI).
Compounds without any hit were thinned out: in the full panel of roughly 83,000, 20% have a hit.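 How to read the values: 0–100, growth inhibition (40 = 60% inhibited); 0, no net growth; -100 to 0, cell death (-40 = 40% of starting cells died; -100 = all dead).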 Values without a mark were called inactive. The source made the active and inactive calls. Rule for the calls: active = growth percent below 10; inactive = the rest.

Tests used:
Experiment in all cases: NCI-60 one-dose screen, 48 h (100 = growth as untreated, 0 = no growth, -100 = all killed)
Settings in all cases: 10 µM unless noted
HT29 colon = system: HT29 colon
SNB-75 CNS = system: SNB-75 CNS
SNB-19 CNS = system: SNB-19 CNS
U251 CNS = system: U251 CNS
SK-MEL-5 melanoma = system: SK-MEL-5 melanoma
UACC-62 melanoma = system: UACC-62 melanoma
LOX IMVI melanoma = system: LOX IMVI melanoma
SK-MEL-28 melanoma = system: SK-MEL-28 melanoma
SK-MEL-2 melanoma = system: SK-MEL-2 melanoma
PC-3 prostate = system: PC-3 prostate

Structure (SMILES)	growth (HT29 colon)	growth (SNB-75 CNS)	growth (SNB-19 CNS)	growth (U251 CNS)	growth (SK-MEL-5 melanoma)	growth (UACC-62 melanoma)	growth (LOX IMVI melanoma)	growth (SK-MEL-28 melanoma)	growth (SK-MEL-2 melanoma)	growth (PC-3 prostate)
COc1ccc(/C=C/C(=O)Nc2cccnc2Nc2ccc(F)cc2)cc1	109%	97.3%	87.9%	93.4%	87.2%	86.6%	98.9%	98.6%	120%	
O=C(N1CCC(CN=c2cc3n(-c4ccc(Cl)cc4)c4ccccc4nc-3cc2Nc2ccc(Cl)cc2)CC1)N1CC1	-97.9% (active)	-60.6% (active)	-67.7% (active)	-62.5% (active)	-97.6% (active)	-77.5% (active)	-67.5% (active)	-90.8% (active)	-80.8% (active)	
CCOC(=O)/C=C(/C)Sc1cc(O)c2ccccc2c1O	79.7%	-83% (active)	-14.7% (active)	20%	-99.1% (active)	36.3%	-36.1% (active)	-53.9% (active)	27.8%	
COc1ccc2c(c1)C(=O)/C(=C/c1cccc(OCC(=O)c3ccccc3)c1)CC2	80.9%	112%	100%	76.9%	39.3%	70.2%	70.3%	106%	67.3%	
Cc1ccc(NC(=O)COC(=O)c2ccc(S(=O)(=O)N3CCCCCC3)cc2)cc1	106%	94.7%	33.4%	104%	104%	95%	97.1%		144%	
O=C(/C=C/c1cccnc1)/C=C/c1cccnc1	-55.2% (active)	24.7%	21.5%	-34.9% (active)	21%	-69.4% (active)	-84% (active)	-78.4% (active)	64.1%	
COc1ccc(-c2c3c(nn2-c2ccc(N)cc2)CCc2cnoc2-3)cc1OC	93.6%	79.4%	90.3%	89.1%	76%	80%	86.4%	116%	101%	
CC/C=C\C=C/C(=O)N/C=C/CC1Cc2cccc(O)c2C(=O)O1 (stereo not given)	44.1%	18.7%	56%	57.7%	13%	61.4%	75%	76.9%	95.8%	
COc1cc2c(cc1OCCCOc1ccc(-c3cc4ccccc4c4ccccc34)cc1)N=C[C@@H]1CCCN1C2=O	-46.6% (active)	-78% (active)	-46.8% (active)	-79.3% (active)	-80.2% (active)	-83.6% (active)	-62.1% (active)	-62.2% (active)	-78.8% (active)	
O=C(C=C=Nc1ccccc1)C(=O)N=C=Cc1ccccc1	52.1%	75.8%	92.3%	83.7%	74.3%	67%	-47.5% (active)	68.2%	49.2%	
NC(=O)N/N=C/c1ccc(Br)o1	102%	105%	111%	106%	101%	104%	94.2%	105%	99.6%	
Cn1cnc([N+](=O)[O-])c1S(=O)(=O)Oc1ccc(Cl)cc1	-36.9% (active)	103%	102%	85.4%	95.4%	78.7%	45.2%	97.4%	90.6%	
COc1ccc(-c2nc3sccn3c2-c2ccnc(S(C)(=O)=O)n2)cc1	89%	61.1%	64.2%	94.4%	98.9%	77.1%	68.8%	43.7%	100%	
CCOc1ccccc1C(=O)OCC(=O)Nc1cccc(S(=O)(=O)N(C)C)c1	98.6%	82.7%	83.5%	105%	97.4%	94.5%	101%	104%	94.2%	
O=Nc1ccc(O)c(=O)cc1	4.07% (active)	63.3%	102%	14.6%	79.8%	34.9%	-4.94% (active)	55.9%	71.4%	
COc1ccc(Cn2cc3c(c2-c2ccccc2)CCc2cncnc2-3)cc1	19.7%	71.1%	62.8%	47%	55.4%	33.3%	52.3%	59.3%	28.2%	

Structure (SMILES)	growth (HT29 colon)	growth (SNB-75 CNS)	growth (SNB-19 CNS)	growth (U251 CNS)	growth (SK-MEL-5 melanoma)	growth (UACC-62 melanoma)	growth (LOX IMVI melanoma)	growth (SK-MEL-28 melanoma)	growth (SK-MEL-2 melanoma)	growth (PC-3 prostate)
O=C1OCCCCCCCCCC#Cc2ccccc21	70.8%	88.7%	98.6%	115%	89%	99.2%	140%	110%	109%	
COc1ccc(Nc2ccnc(NCCCNc3ccnc4cc(Cl)ccc34)n2)cc1	-56.6% (active)	-75.5% (active)	7.11% (active)	-84.3% (active)	-98% (active)	-91.2% (active)	-80.4% (active)	-93.6% (active)	-86.4% (active)	
O=c1ccn(C2OC(CO)C(O)C2F)c(=O)[nH]1 (stereo not given)	104%	93%	101%	113%	107%	92.4%	106%	116%	119%	
CN(C)c1ccc(/C=C(\C#N)c2nc3ccccc3c(=O)[nH]2)cc1	87.6%	113%	94.7%	77.4%	89.3%	94.8%	83.8%	110%	36.5%	
N#Cc1ccc(NC(=O)Nc2ccc(Oc3ccc(NC(=O)Nc4ccc(C#N)cc4)cc3)cc2)cc1	37.4%	70.1%	30.7%	27.7%	31.2%	11.2%	35.4%	51%	-19.6% (active)	
O=C1NCN(CCO)CN1	99.8%	100%	100%	109%	106%	92.8%	103%	110%	108%	
O=C(Nc1cccc(-n2cc(-c3ccncc3)c(-c3ccc(O)c(Cl)c3)n2)c1)Nc1ccc(Cl)c(C(F)(F)F)c1	21.6%	-12% (active)	33.1%		-35.9% (active)	-38.9% (active)	0.0501% (active)			-22.6% (active)
ClC1=C(Cl)C(Cl)=C(Cl)C1=Cc1ccc(Cl)cc1	-30.1% (active)	97.5%	76.4%		100%	58.6%	-85.5% (active)	116%	99.7%	-36.1% (active)
CCn1c2ccccc2c2ccc(C(C)=O)cc21	95.9%	94.9%	106%	101%		97.9%		106%	112%	
CCCCOc1ccc(C(C)(C)c2ccc(OCCCC)cc2)cc1	102%	97.6%	108%		111%	106%	101%	107%	96.9%	99.9%
O=C(CSc1nc2c(n1Nc1ccccc1)-c1ccccc1SC2)Nc1nc(-c2ccc(Cl)cc2)cs1	68.4%	44.8%	80.5%		88.1%	83.3%	30.4%		111%	72.2%
Nc1ccc(S(=O)(=O)Nc2ncccn2)cc1	105%	102%	105%		108%		102%	118%	106%	97.7%
CCSc1nnc2n(Cc3ccccc3)c(=O)c3c(C)c(C(N)=O)sc3n12	100%	69.4%	108%			97.7%	95.6%	109%		97.3%
O=[N+]([O-])c1ccc(N/N=C\c2ccccc2[N+](=O)[O-])nc1	104%	103%	99.4%		105%	96.7%	105%	110%	95.6%	99.7%
CC(C)COCC(CN(Cc1ccccc1)c1ccccc1)N1CCCC1 (stereo not given)	-24.5% (active)	72.5%	79.1%		51.4%	81.1%	47.5%	84.9%	77.2%	41.9%
